The nature of assay [1]: qHTS assay to identify small molecule antagonists of the vitamin D receptor (VDR) signaling pathway - cell viability counter screen (AID 743225). Note: nearly all actives have a fitted effect of over 50% in size. The essentials: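 VDR-bla HEK 293T cells, 4 h pre-incubation at 37C, then compound plus 1-alpha,25-dihydroxyvitamin D3 (3 nM final) for 16 h. After the beta-lactamase FRET read, CellTiter-Glo was added to the same wells; luminescence after 30 min at room temperature.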
(In general: qHTS replaces the single test concentration by a dilution series.)

Assay [2] is described as follows: qHTS assay to identify small molecule agonists of the NFkB signaling pathway (AID 1159509; active = well fitted curve in the direction sought with a large enough effect in the signal ratio in the repeat runs, not every such curve was filed as active; the % refers to the signal ratio; note: series mostly up to about 61 µM). The procedure, abridged:
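Readout: FRET fluorescence, 405 nm excitation, 460/530 nm emission; beta-lactamase expression disrupts FRET. Cells: ME-180 stably carrying NF-kB-driven bla reporter. Compound exposure 5 hr, 37 C, 5% CO2.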

Assay [3] in a line: qHTS assay to identify small molecule agonists of the NFkB signaling pathway - cell viability counter screen (AID 1159515; calls by dose curve; note: series mostly up to about 61 µM; nearly all actives have a fitted effect of over 55% in size). The essentials:
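Cells are seeded (2,000 NFkB-bla ME-180 per well), rested overnight, and dosed with DMSO-dissolved compounds for 5 hr at 37 C. Viability is then read by CellTiter-Glo luminescence after 30 min at room temperature.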

Assay [4] can be described thus: qHTS assay to identify small molecule agonists of the endoplasmic reticulum stress response signaling pathway (AID 1159516; active = well fitted activation curve with a large enough effect in the signal ratio in the repeat runs, not every such curve was filed as active; the % refers to the signal ratio). The procedure, abridged: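 Cells are seeded at 1,500 per well and incubated overnight. Compounds in DMSO are added for 5 hr at 37 C, then beta-lactamase FRET substrate for 2 hr at room temperature, and fluorescence at 460 and 530 nm is measured.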

A short description of assay [5]: qHTS assay to identify small molecule agonists of the endoplasmic reticulum stress response signaling pathway - cell viability counter screen (AID 1159517; calls by dose curve;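 note: HeLa cells carrying an ER stress response element beta-lactamase reporter; series mostly up to about 61 µM; nearly all actives have a fitted effect of over 50% in size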). The essentials: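 After overnight attachment, ESRE-bla HeLa cells were treated with Tox21 library compounds for 5 hr. CellTiter-Glo luminescence, read 30 min post-addition at room temperature, reported viability.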

A short description of assay [6]: qHTS assay to identify small molecule antagonists of the retinoid-related orphan receptor gamma (ROR-gamma) signaling pathway - cell viability counter screen (AID 1159520). Note: nearly all actives have a fitted effect of over 50% in size. Note: potency is the fitted concentration of half-maximal effect. The procedure, abridged:
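Cytotoxicity was read from cellular ATP (CellTiter-Glo luminescence) after 16 hr at 37 C with 1 uM doxycycline induction. The inducer was added 2 hr after compound transfer to Tet-on ROR gamma CHO cells.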

The target in assay [7] is Nuclear receptor ROR-gamma (Homo sapiens) (UniProt P51449). Kind of assay: qHTS assay to identify small molecule antagonists of the retinoid-related orphan receptor gamma (ROR-gamma) signaling pathway (AID 1159521; note: nearly all actives have a fitted effect of over 50% in size; note: potency is the fitted concentration of half-maximal effect). The essentials:
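Tet-on RORγ CHO cells carrying a ROR response element–luciferase reporter were pretreated with compounds for 2 h, then induced with 1 uM (final) doxycycline hyclate for 16 h at 37 C. Antagonism was read as decreased ONE-Glo luminescence.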

Assay [8] can be described thus: qHTS assay to identify small molecule agonists of the AP-1 signaling pathway - cell viability counter screen (AID 1159525; calls by dose curve; note: nearly all actives have a fitted effect of over 55% in size). The essentials:
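Intracellular ATP by Cell Titer Glo luminescence (30 min, RT) in the same ME-180 AP-1-bla wells after the 5 h compound exposure at 37 °C. Normalised to tetra n-octyl ammonium bromide and DMSO controls.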

Assay [9] in a line: qHTS assay to identify small molecule agonists of the AP-1 signaling pathway (AID 1159526; calls by dose curve).
A short description of assay [10]: qHTS assay to identify small molecule agonists of the RXR signaling pathway - cell viability counter screen (AID 1159529). The essentials:
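RXR-alpha-UAS-bla HEK 293T cells in medium with 2% charcoal-stripped FBS were preincubated 5 hr, then exposed to compounds for 16 hr at 37 C. Viability was read as CellTiter-Glo luminescence after 30 min at room temperature.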

Assay [11] is described as follows: qHTS assay to identify small molecule antagonists of the retinoid acid receptor (RAR) signaling pathway - cell viability counter screen (AID 1159551). Note: nearly all actives have a fitted effect of over 35% in size. The essentials:
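Cells (C3RL4) are plated, incubated overnight, dosed with compound in DMSO, then given retinol at 1 uM final. After 6 h at 37 C, CellTiter-Glo is added and luminescence read following 30 min at room temperature.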

Assay [12] in a line: qHTS assay to identify small molecule antagonists of the retinoic acid receptor (RAR) signaling pathway (AID 1159552; note: nearly all actives have a fitted effect of over 50% in size). The essentials: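 RARE-luc C3RL4 cells; cpds + 1 uM (final) retinol, 6 hr, 37 C/5% CO2; luciferase reagent, 30 min RT, luminescence readout. Inhibitors of retinol-driven signal scored.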
The nature of assay [13]: qHTS assay to identify small molecule agonists of the retinoic acid receptor (RAR) signaling pathway (AID 1159553). Note: potency is the fitted concentration of half-maximal effect. The procedure, abridged:
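Seed C3RL4 reporter cells at 1,000 per well and incubate overnight at 37 C. Add compounds in DMSO, incubate 6 hr. Add luciferase reagent, wait 30 min at room temperature, read luminescence.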

Records with an inconclusive call do not appear. Values without a mark were called inactive. Calls of active or inactive are those of the source. Unless noted, calls come from the whole dose curve; as a rule, active = well fitted curve in the direction sought with a large enough effect in the repeat runs; inconclusive = weak or mixed curves; inactive = no such curve, though single readings can be large; an effect the other way counts as inactive or inconclusive.

Regarding `Cc1c(N=C=O)cccc1N=C=O`, the molecule was called inactive in [1], in assay [2], in [3], in assay [4], in assay [5] and in [8]. In addition, the outcome in [11] and in [12] was inactive. Besides, the Potency result in assay [6], in [7], in [9], in [10] and in assay [13] was “inactive” in each case.

Regarding `C(/C=C/C=C/Nc1ccccc1)=Nc1ccccc1`, the molecule was called inactive in [1], in assay [2], in assay [3], in assay [4], in [5] and in [8]. Besides, the outcome in assay [11] and in assay [12] was inactive. Further, the Potency result in assay [6], in [7], in [9], in [10] and in assay [13] was “inactive” throughout.

For `OCC(O)c1ccccc1` (centres undefined), the result in [2], in assay [3], in assay [4], in assay [5], in assay [8] and in [11] was inactive. The Potency result in assay [6], in assay [7], in [9], in assay [10] and in assay [13] was “inactive” each time.

`CC(C)(O)C(=O)O`: the molecule was called inactive in [2], in assay [3], in assay [4], in assay [5], in [8] and in assay [11]. Moreover, the Potency entry in assay [6], in [7], in assay [9], in assay [10] and in assay [13] was “inactive” throughout.

As to `CC(C)C/C=C(\C=O)c1ccccc1`, the molecule was classed as inactive in assay [2], in assay [3], in assay [4], in [5], in [8] and in assay [11]. The outcome in [12] was inactive. For the same molecule, the Potency entry in [6], in assay [7], in assay [9], in assay [10] and in assay [13] was “inactive” in each case.

Consider `O=[N+]([O-])c1ccccc1CCO`, for which the result in assay [1], in [2], in assay [3], in [4], in assay [5] and in assay [8] was inactive. Moreover, the molecule was called inactive in assay [11] and in assay [12]. The Potency result in assay [6], in [7], in assay [9], in assay [10] and in assay [13] was “inactive” each time.

Take `C=C[Si](OCC)(OCC)OCC`: the call in [2], in assay [3], in assay [4], in [5] and in assay [8] was inactive. Also, the Potency entry in [6], in assay [7], in assay [9] and in [10] was “inactive” in each case.

Consider `Cc1ccc2c(Cl)cc(Cl)c(O)c2n1`, for which the call in assay [1], in [2], in [3], in assay [4], in [5] and in [8] was inactive. For the same molecule, the result in assay [11] and in [12] was inactive. The Potency entry in assay [6], in assay [7], in assay [9], in assay [10] and in assay [13] was “inactive” throughout.

On to `CC(C)C[C@H](NC(=O)[C@H](Cc1ccccc1)NC(=O)c1cnccn1)B(O)O`, for which the molecule was called inactive in [1], in assay [2], in assay [3], in [4], in assay [5] and in [8]. Moreover, the molecule was classed as inactive in [11] and in assay [12]. Also, the Potency in [6] was 66.8 nM (active); in [7], 47.3 nM (active); in assay [13], 9.4 nM (active). The Potency entry in assay [9] and in [10] was “inactive” each time.

Take `O=C(O)c1ccccc1[N+](=O)[O-]`: the call in assay [1], in assay [2], in assay [3], in assay [4], in assay [5] and in assay [8] was inactive. Further, the outcome in assay [11] and in assay [12] was inactive. Besides, the Potency result in assay [6], in [7], in [9], in assay [10] and in assay [13] was “inactive” in each case.

With `CCCCOC(=O)C(C)Oc1ccc(Oc2ccc(C(F)(F)F)cn2)cc1` (centres undefined), the result in assay [1], in assay [2], in [3], in assay [4], in assay [5] and in assay [8] was inactive. Also, the result in [11] and in [12] was inactive. Moreover, the Potency result in assay [6], in assay [7], in [9], in assay [10] and in assay [13] was “inactive” in each case.

As for `Cc1c(Cl)cccc1[N+](=O)[O-]`, the molecule was classed as inactive in assay [1], in assay [2], in [3], in assay [4], in [5] and in [8]. Besides, the call in assay [11] and in [12] was inactive. The Potency entry in [6], in assay [7], in assay [9], in assay [10] and in [13] was “inactive” in each case.

In the case of `Cc1cc(N)n(-c2ccccc2)n1`, the call in [1], in assay [2], in [3], in assay [4], in assay [5] and in assay [8] was inactive. Besides, the outcome in [11] and in assay [12] was inactive. Moreover, the Potency entry in assay [6], in [7], in assay [9] and in assay [10] was “inactive” in each case.

Consider `CCOC(OCC)OCC`, for which the outcome in assay [1], in assay [2], in assay [3], in assay [4], in assay [5] and in assay [8] was inactive. In addition, the molecule was classed as inactive in assay [11] and in assay [12]. For the same molecule, the Potency result in assay [6], in [7], in assay [9], in assay [10] and in assay [13] was “inactive” each time.

For `CCCc1nc(C)c2c(=O)[nH]c(-c3cc(S(=O)(=O)N4CCN(CC)CC4)ccc3OCC)nn12`, the call in assay [1], in assay [2], in assay [3], in [4], in assay [5] and in assay [8] was inactive. In addition, the call in [11] and in assay [12] was inactive. The Potency result in assay [6], in assay [7], in assay [9], in assay [10] and in assay [13] was “inactive” each time.

Regarding `COc1cc(C)c(Cc2cnc(N)nc2N)cc1OC`, the molecule was classed as inactive in assay [1], in assay [2], in [3], in [4], in assay [5] and in [8]. In addition, the outcome in assay [11] and in assay [12] was inactive. Besides, the Potency entry in [6], in assay [7], in assay [9] and in assay [10] was “inactive” throughout.

Take `CCCCCCCCNC`: the outcome in assay [2], in [3], in assay [4], in assay [5], in assay [8] and in [11] was inactive. Also, the Potency result in assay [6], in assay [7], in assay [9] and in assay [10] was “inactive” each time.

As for `O=[N+]([O-])c1ccc(Cl)cc1Cl`, the molecule was called inactive in assay [1], in assay [2], in assay [3], in assay [4], in assay [5] and in assay [8]. Moreover, the molecule was called inactive in assay [11] and in assay [12]. Besides, the Potency result in assay [6], in [7], in assay [9], in assay [10] and in [13] was “inactive” each time.

As to `CCOCCn1c(N2CCCN(C)CC2)nc2ccccc21`, the call in assay [1], in [2], in assay [3], in assay [4], in assay [5] and in assay [8] was inactive. Besides, the molecule was called inactive in assay [11] and in [12]. The Potency result in assay [6], in [7], in assay [9], in assay [10] and in assay [13] was “inactive” in each case.

As for `CCc1cnc(C(=O)O)c(C(=O)O)c1`, the call in assay [1], in [2], in [3], in [4], in [5] and in assay [8] was inactive. For the same molecule, in assay [11], the result was inactive. Moreover, the Potency entry in assay [6], in [7], in [9] and in assay [10] was “inactive” throughout.

The values above are taken from PubChem BioAssay (Tox21).
